Compounds without any hit were thinned out: in the full panel of roughly 83,000, 20% have a hit.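 Growth was measured after 48 h exposure to one concentration of compound in 96-well plates. Values under 10 count as active.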 Values without a mark were called inactive. Activity calls are given as the source filed them.

The text below walks through data of PubChem BioAssay (NCI).

Holding throughout (test): NCI-60 one-dose screen, 48 h (100 = growth as untreated, 0 = no growth, -100 = all killed)
Assay [1] concerns HT29 colon. The following applies: 10 µM unless noted.
The test system of assay [2] is SNB-75 CNS. The following applies: 10 µM.
For assay [3], the system named is SNB-19 CNS. The following applies: 10 µM unless noted.
The subject of assay [4] is PC-3 prostate. The following applies: 10 µM unless noted.
In assay [5] the test system is SK-MEL-5 melanoma. The following applies: 10 µM unless noted.
For assay [6], the system named is UACC-62 melanoma. The following applies: 10 µM unless noted.
Assay [7] relates to SK-MEL-28 melanoma. The following applies: 10 µM unless noted.
The subject of assay [8] is U251 CNS. The following applies: 10 µM unless noted.
The subject of assay [9] is LOX IMVI melanoma. The following applies: 10 µM unless noted.
The subject of assay [10] is HCT-15 colon. The following applies: 10 µM unless noted.

Regarding `c1ccc(-c2nnc(-c3ccccn3)s2)nc1`, the growth in assay [1] was 104%; in assay [2], 70.4%; in [3], 97.9%; in [4], 93.8%; in assay [5], 97.2%; in [6], 95.7%. The growth in [7] was 127%.
`CCOC(=O)c1ccc2c(c1)c1c(C)c3cccnc3c(C)c1n2C`: the growth in [1] was 47.4%; in [2] it was 68%; in [3] it was 56.4%; in [8], 48.1%; in assay [4] it was 58.3%; in assay [5], 69.9%. Moreover, the growth in [6] was 49.2%; in assay [9], 22.9%; in assay [7] it was 85.3%.
As to `C=C1C(=O)O[C@H]2[C@H]1CC/C(COC(=O)NCc1ccccc1OC)=C\CC[C@@]1(C)O[C@@H]21`, the growth in assay [1] is -3.76% (active); in assay [2], 77.4%; in assay [3], 57.6%; in [8], 74.8%; in assay [4], 52.4%; in assay [5], 92.8%. Further, the figures for the growth in [6], in [9] and in assay [7] were 23.4%, 5.34% (active) and 47.5%, respectively.
For `c1cc2[nH]ncc2cc1-c1nc2ccc3[nH]ncc3c2c2c1CCC2`, the growth is 37.9% in assay [1]; 34.9% in assay [2]; 69.5% in assay [3]; 43.6% in assay [8]; 54.5% in assay [4]; 56.6% in [5]. The values for the growth in [6] and in assay [9] were 15.4% and 40.4%, respectively.
With `COc1cc(NCCCCCN)c2ncccc2c1`, the growth in [1] is 118%; in assay [8] it was 107%; in assay [4], 108%; in [9] it was 103%; in assay [7] it was 114%.
With `O=C(CSc1nc2ccccc2[nH]1)Nc1ccc(-c2nc3ccccc3s2)c(Cl)c1`, the growth in assay [1] is 14.7%; in [2], -28.5% (active); in assay [3], 65%; in [4] it was 26.3%; in [5] it was 23.4%; in [7], 0.271% (active).
For the compound `CC1(C)C(=O)/C(=C\c2ccc(C(F)(F)F)cc2)C[C@]2(C)[C@H]3CC[C@@H]4[C@H]5[C@H](C(=O)/C=C/c6ccc(C(F)(F)F)cc6)CC[C@]5(CO)CC[C@@]4(C)[C@]3(C)CC[C@@H]12`, the growth in assay [1] was 104%; in assay [3], 92.6%; in [8], 92.8%; in assay [4], 84%; in assay [5] it was 94.1%; in [6] it was 84.3%. Further, the growth in [7] is 110%.
Consider `Nc1nc(-c2ccccc2)c(CCCOc2ccc(NC(=O)CBr)cc2)c(=O)[nH]1`, for which the growth was 101% in assay [10]; 86.4% in assay [8]; 107% in [4]; 92.9% in [5]; 90.3% in [6]; 20.3% in [9]. The growth in assay [7] was 104%.
As to `NC(=N\N=C/c1ccc(O)cc1)/C(N)=N\N=C/c1ccc(O)cc1`, the growth in [1] is 105%; in assay [2], 94.4%; in [3], 92.7%; in assay [8] it was 72.3%; in [4] it was 33.1%; in assay [6], 30.3%. Further, the figures for the growth in [9] and in assay [7] were 28.7% and 88.2%, respectively.
Turning to `COc1ccc(C(=O)c2cc(OC)c3c(c2)OCO3)cc1O`, the growth in assay [10] was 19.1%; in assay [8], 27.9%; in assay [4], 29.4%; in [5], -52% (active); in assay [6], 43.6%; in assay [9] it was 26.7%. Moreover, in assay [7], the growth is 65.6%.
With `O=S1(=O)CCC(N(/N=C/c2ccco2)c2ccccc2)C1` (configuration not stated), the growth in assay [1] is 96.3%; in assay [2] it was 132%; in assay [3], 104%; in assay [8], 99%; in assay [4], 93.1%; in [5], 103%. Moreover, the values for the growth in [6], in assay [9] and in assay [7] were 100%, 94.1% and 115%, respectively.
